# Source: PubChem
# Hits are enriched below; roughly 2.1% of the tested compounds scored in any of these assays.
# GALR2 ag: agonists of human galanin receptor 2 (GALR2); O43603; GALR2-expressing cells, agonist activation read-out; activation, % (no concentration beside the values); hit rate 0.48% among 140,000; AID 803; in the data active = activation above about 5%, passing the limit was not always enough;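 also: 0% = vehicle buffer wells and 100% = reference agonist at full effect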
# Target sequence (O43603 whole entry, looked up): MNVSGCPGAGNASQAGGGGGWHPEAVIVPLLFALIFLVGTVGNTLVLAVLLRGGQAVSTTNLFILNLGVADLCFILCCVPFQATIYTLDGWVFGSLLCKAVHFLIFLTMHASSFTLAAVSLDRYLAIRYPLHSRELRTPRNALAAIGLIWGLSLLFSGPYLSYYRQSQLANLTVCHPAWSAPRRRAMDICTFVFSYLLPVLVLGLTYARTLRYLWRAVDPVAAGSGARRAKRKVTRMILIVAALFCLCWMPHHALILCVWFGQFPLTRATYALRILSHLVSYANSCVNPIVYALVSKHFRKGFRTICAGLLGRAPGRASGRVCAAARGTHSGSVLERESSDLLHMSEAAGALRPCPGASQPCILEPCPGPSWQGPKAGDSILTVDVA
# S1P2 ag: activates the human S1P2 receptor | S1P2-expressing cell line, agonist reporter read-out | activation, % at 4.5 µM | hit rate 0.46% among 97,000; in the data active = activation above about 16%;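 also: 0% = vehicle low control and 100% = maximal reference agonist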
# S1P2 antag: blocks the human S1P2 receptor; cell-based S1P2 antagonist assay, inhibition at 5 uM; hit rate 0.21% among 97,000; inhibition, % at 5 µM; in the data active = inhibition above about 45%;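 also: CRE beta-lactamase reporter cells expressing human S1P2 stimulated with S1P; 0% = agonist at EC80 alone and 100% = agonist plus reference antagonist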
# DAT uptake mod: modulates human dopamine transporter uptake under cocaine | LLC-PK1 hDAT cells, [14C]-dopamine uptake with cocaine IC80; actives deviate in either direction | B-score at 10 µM | hit rate 1.3% among 110,000;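 active = Z score or B-score, a plate-position-corrected score, falls beyond the plate's 99.7% confidence bounds, in either direction; inactive = both scores lie inside the 99.7% bounds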;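 also: scored against the spread of the other compound wells on the same plate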
# GALR2 antag: GALR2 (human) receptor antagonism; O43603; GALR2-expressing cells, antagonist mode; inhibition, % at 4 µM; hit rate 0.39% among 140,000;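 also: cells stimulated with galanin 1-16 at roughly its EC80; 0% = agonist challenge control and 100% = basal control without agonist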
# GALR2 ant conf: GALR2 (human) antagonism confirmed | inhibition, % at 4 µM | AID 866 | GALR2-expressing cells, antagonist mode, inhibition | shares compounds with GALR2 antag | hit rate 60% among 480;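 also: cells stimulated with galanin at about its EC80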
# BLA inhib ctr: counter-screen for GALR2 antagonists: beta-lactamase reporter inhibitors | CHO NFAT-BLA reporter, beta-lactamase FRET, thapsigargin-stimulated | hit rate 36% among 480 | inhibition, % at 4.2 µM | shares compounds with GALR2 antag | AID 867;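 active = inhibition above the mean inhibition across tested compounds plus 3 SD, cut at about 27% in these data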;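 also: 0% = 500 nM thapsigargin stimulated wells and 100% = unstimulated BSA only wells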
# * marks the source's active call; other numbers are inactive results; / = no result given. Rule as the data show it, unless noted: active = inhibition above about 27%; inactive = the rest.
SMILES,GALR2 ag,S1P2 ag,S1P2 antag,DAT uptake mod,GALR2 antag,GALR2 ant conf,BLA inhib ctr
Cc1ccc2[nH]c(SCC(=O)N3CCOCC3)nc2c1C,-2,1,-10,0.3,5,/,/
COc1cccc(NC(=O)N2CCCC2C(=O)NC2CC2)c1 (configuration not stated),-4,-7,1,0.53,13,/,/
COc1ccc(C(CNc2ccc(S(=O)(=O)N3CCCC3)cc2[N+](=O)[O-])N2CCCC2)cc1 (configuration not stated),-2,/,/,/,-5,/,/
Cc1ccc(S(=O)(=O)/N=C2/C=C(Sc3ncn[nH]3)C(=O)c3ccccc32)c(C)c1,-1,/,/,/,27*,16,27
O=C(OCn1ncc(Br)c(Br)c1=O)c1ccc(F)cc1,-5,-2,54*,0.21,79*,92*,95*
Cc1cccc(C(=O)Nc2ccc(C(=O)/C=C/c3cccnc3)cc2)c1,0,/,/,/,31*,32*,7
CC(=O)c1c(C)[nH]c(C(=O)OCC(=O)Nc2ccc(C)cc2[N+](=O)[O-])c1C,-1,/,/,/,40*,49*,11
O=C(CCn1c(=S)[nH]c2cc3c(cc2c1=O)OCO3)N1CCc2ccccc2C1,-2,-3,-3,/,-6,/,/
O=C(CSc1ncc(-c2ccccc2)n1CC1CCCO1)N1CCCCC1 (configuration not stated),0,/,/,0.63,-2,/,/
Cn1nc(CC(=O)Nc2ccc3c(c2)OCCO3)c2ccccc2c1=O,-1,/,/,0.17,36*,42*,17
Cn1nnc(C(O)CNCc2cccs2)n1 (configuration not stated),-4,-4,16,-0.0057,2,/,/
O=C(OCn1ncc(Cl)c(Cl)c1=O)c1cccc(C(F)(F)F)c1,-1,1,30,-0.26,46*,66*,43*
Cc1cc(/C=N/n2cnnc2)c(C)n1-c1ccc(OCc2ccc(Cl)cc2)cc1,1,-7,77*,0.64,45*,40*,19
Cc1ccc(CCNC(=O)C2CCN(C(=O)N(C)C)CC2)cc1,-1,-6,-21,0.46,-2,/,/
O=C(O)/C=C/c1cn(-c2ncc(C(F)(F)F)cc2Cl)c2ccccc12,-3,-1,-12,0.65,3,/,/
COc1ccc(C2=Nc3ccccc3OC2)cc1,-4,-2,11,0.38,4,/,/
Cc1nn(C)c(C)c1S(=O)(=O)N(CC(=O)NCc1cccs1)c1ccc(C(C)C)cc1,0,/,/,1.2,-8,/,/
CCOc1cc(NS(=O)(=O)c2ccc(NC(C)=O)cc2)c(OCC)cc1NC(=O)c1cccs1,1,/,/,/,9,/,/
CC1=C(C)CS(=O)N(c2ccc(S(N)(=O)=O)cc2)C1 (configuration not stated),-1,-1,0,-0.88,30*,28*,11
CC(C)(C(=O)c1ccccc1)/[N+]([O-])=C/c1ccc(Br)cc1,-3,-2,3,0.93,2,/,/
OC(c1ccccn1)(c1ccccn1)c1ccccn1,-3,/,/,/,3,/,/
Cc1sc2ncnc(NCCc3ccc(S(N)(=O)=O)cc3)c2c1C,2,-1,63*,/,37*,47*,8
O=C1C=CC(=O)N1CCCCCCN1C(=O)C=CC1=O,-3,/,/,/,86*,78*,95*
Cc1cc(N/N=C/c2ccc(O)c(C)c2O)nc(-c2ccccc2O)n1,-2,/,/,/,31*,33*,12
C=C1C(=O)[C@@]23[C@H](O)C[C@@H]4C(C)(C)CC[C@H](O)[C@@]4(C)[C@@H]2CC[C@@H]1[C@H]3O,0,/,/,-0.69,38*,38*,58*
SMILES,GALR2 ag,S1P2 ag,S1P2 antag,DAT uptake mod,GALR2 antag,GALR2 ant conf,BLA inhib ctr
CCOC(=O)c1sc(NC(=O)CSc2nnc(C)s2)c(C(=O)OCC)c1C,-1,-3,3,-0.72,-10,/,/
Cc1cc(C(=O)OCC(=O)Nc2ccccc2[N+](=O)[O-])c2ccccc2n1,-1,/,/,/,40*,11,9
CCc1nnc(NC(=O)C(=O)NCCOC(=O)c2ccccc2)s1,-3,-4,1,0.14,0,/,/
CCN(CC)C(c1ccc(C)cc1)c1nnnn1C1CCCCC1 (configuration not stated),-1,-2,9,0.035,-8,/,/
CC(Cc1cccs1)NC(=O)Nc1ccc(F)cc1 (configuration not stated),-3,-5,4,/,28*,12,9
Cc1ccc(N(NC(=O)C(O)(c2ccccc2)c2ccccc2)C(=O)CCl)cc1,-2,/,/,/,48*,37*,56*
CCOC(=O)c1cnn(-c2nc3c(C)cccc3s2)c1C,-4,-4,6,-0.64,32*,-1,4
Cc1cc(C)nc(SCc2ccc(C(=O)N/N=C/c3cccc(O)c3O)cc2)n1,-1,/,/,/,28*,22,28*
O=C(c1cc2ccccc2o1)N1CCN(c2ccccc2Cl)CC1,-1,-4,10,0.3,-6,/,/
